Most compounds without a hit are left out; they make up all but 10% or so of the library.
MCF10A rereplic – DNA re-replication induction in MCF 10a cells. MCF 10A DNA re-replication, Hoechst nuclear intensity, 48 h. Potency, µM (doses to about 46.1 µM), without a hit: at the highest dose activity, positive = re-replication, hits mostly activators. 2.9% of 350,000 active. AID 624296; also: % of control where 0% means no effect; nearly all actives have a fitted effect of over 50% in size
KB-3-1 tox – KB-3-1 parental cell cytotoxicity; 1.4% of 400,000 active; KB-3-1 viability, CellTiter-Glo ATP luminescence, 72 h; Potency, µM (titrated, usually from 46.1 µM), usual class: cytotoxic; AID 1347075; also: % is scaled to controls: 0 for no effect and ±100 for the full control effect; nearly all actives have a fitted effect of over 60% in size
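Cells are dispensed, compounds pinned in, plates held at 37 °C for 72 h, then CellTiter-Glo is added and luminescence read after 10 minutes. Cell line: parental KB-3-1 in phenol-red-free DMEM, 10% FBS.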
Gal4-VP16 FLuc – counter-screen for ROR gamma inhibitors: Gal4-VP16 reporter; Potency, µM (titrated, usually from 53.6 µM), for inactives: top-dose activity, negative = inhibition, actives largely listed as inhibitors; Drosophila S2 Gal4-VP16 UAS-luciferase, luminescence, 20 h; AID 2546; 3.5% of 310,000 active;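 also: Gal4-VP16 expression switched on by copper sulfate through the metallothionein promoter; % is scaled to controls: 0 for no effect and ±100 for the full control effect; nearly all actives have a fitted effect of over 50% in size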
SW480 rereplic – inducers of DNA re-replication in SW480 colon cancer cells; SW480 DNA re-replication, Hoechst DNA content imaging, 48 h; Potency, µM (series often up to 46.1 µM), for inactives: at the highest dose re-replication activation, usual class: activators; 1.8% of 340,000 active; AID 624297; also: % of control where 0% means no effect; nearly all actives have a fitted effect of over 55% in size
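Image-based DNA-content assay: after two days of treatment, nuclei were labelled with the DNA dye Hoechst and imaged, and hits were compounds raising the count of nuclei showing high fluorescence intensity.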
RORgamma inh – inhibitors of mouse ROR gamma transcriptional activity. AID 2551. Potency, µM (top dose mostly 53.6 µM), inactives show at the top dose activity change, negative = inhibition, hits mostly inhibitors. 5.4% of 310,000 active. P51450. Drosophila S2 Gal4-RORgamma UAS-luciferase reporter, 20 h; also: % is scaled to controls: 0 for no effect and ±100 for the full control effect; nearly all actives have a fitted effect of over 60% in size
Target sequence (P51450 whole entry, looked up, the tested form may be a part): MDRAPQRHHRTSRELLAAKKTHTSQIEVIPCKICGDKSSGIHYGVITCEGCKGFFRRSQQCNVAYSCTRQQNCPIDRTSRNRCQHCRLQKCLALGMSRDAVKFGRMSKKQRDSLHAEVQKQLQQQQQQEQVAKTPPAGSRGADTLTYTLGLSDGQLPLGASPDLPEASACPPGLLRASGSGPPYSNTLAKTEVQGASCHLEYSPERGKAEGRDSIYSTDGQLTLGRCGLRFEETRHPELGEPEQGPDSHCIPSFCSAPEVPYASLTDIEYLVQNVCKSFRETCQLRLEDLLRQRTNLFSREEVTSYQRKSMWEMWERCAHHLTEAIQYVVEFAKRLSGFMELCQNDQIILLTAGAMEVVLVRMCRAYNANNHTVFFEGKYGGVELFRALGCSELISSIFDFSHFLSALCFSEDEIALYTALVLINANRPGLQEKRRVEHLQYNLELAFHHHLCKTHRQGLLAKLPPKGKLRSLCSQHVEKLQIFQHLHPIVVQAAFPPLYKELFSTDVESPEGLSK
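A Gal4/UAS one-hybrid system in insect cells: metallothionein-promoter Gal4–ROR gamma fusion plus Photinus luciferase reporter. Copper sulfate 700 uM final, 20 hr ambient incubation, luminescent detection after 10 min with reagent.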
KB-V1 MDR tox – kills drug-selected multidrug resistant KB-V1 cells; 3.4% of 400,000 active; Potency, µM (series often up to 46.1 µM), actives largely listed as cytotoxic; KB-V1 MDR cells viability, CellTiter-Glo, 72 h; also: % is scaled to controls: 0 for no effect and ±100 for the full control effect; nearly all actives have a fitted effect of over 60% in size
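Readout: CellTiter-Glo luminescence, 10 min after addition. Cells: KB-V1 MDR subline, 72 h at 37 degrees C with compound. Analysis: corrected, normalized data fitted to concentration-effect curves.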
* hit, by the source's call; i = inactive; u = inconclusive; x = no result shown; [ ] = dose if it differs, or a comment. Calls follow the shape of the dose curve; as a rule, active = well fitted curve in the direction sought with a large enough effect; inconclusive = small, poorly fitted or top-dose-only effect, or another doubt; inactive = no such curve, though single readings can be large; an effect the other way counts as inactive or inconclusive. Potency is read from the fitted curve at half-maximal effect.

SMILES | MCF10A rereplic | KB-3-1 tox | Gal4-VP16 FLuc | SW480 rereplic | RORgamma inh | KB-V1 MDR tox
O=c1cc(CCl)nc(Cc2c(Cl)cccc2Cl)[nH]1 | 18µM* | u | x | u | x | u
CC(=O)C(/C=N/c1cc(-c2ccc(C)cc2)nn1-c1ccccc1)=C(\C)O | 1% | i | 22µM* | 0% | u | u
COCCNC(=O)c1cccc(OC2CCN(Cc3ccccc3OCCO)CC2)c1 | 5% | i | 4% | 0% | -2% | i
CCOc1ccc(C(=O)O/N=C(\N)c2ccccn2)cc1 | 0% | u | 10µM* | -6% | 4.5µM* | i
CN1CCN(c2ccc(NC(=S)NC(=O)c3cccc4c(Cl)cccc34)cc2)CC1 | u | i | -13% | 21µM* | u | i
COc1ccc(NC(=S)Nc2cccc3ccccc23)cc1OC | 0% | i | u | 0% | u | i
CCCc1ccc(-c2ccc(F)c(N)c2)nc1 | -1% | i | u | -5% | 4.5µM* | i
CCOC(=O)Cn1cc(C#N)c2ccccc21 | -1% | i | 3% | -12% | 23% | i
Cc1ccc(C[n+]2ccccc2)cc1 | 5% | u | x | 3%[9.22 µM] | x | u
CCOc1ccccc1CNC(=O)c1ccc(NC(=O)N2CCSc3ncccc32)cc1 | x | i | x | x | x | i
COc1ccc(NC(=O)CCCn2nc(C)c3sc4ccccc4c3c2=O)cc1 | x | i | x | x | x | i
CS(=O)(=O)c1ccc(-c2cn3cc(C(=O)O)ccc3n2)cc1 | 4% | i | 10µM* | 30% | 7.9µM* | i
CCCN1CCc2c(sc(NC(=O)CCS(=O)(=O)c3ccccc3)c2C(=O)OC)C1 | 18µM* | i | 3% | u | 7% | i
CCOC(=O)[C@@H]1[C@H]2COc3cc(OC)ccc3[C@@H]2N2C(=O)N(c3cccc(F)c3)C(=O)[C@@]12C | u | i | 0% | 4% | 10µM* | i
O=C(CSc1cc(Cl)ccc1Cl)NC1CCCc2ccccc21 (centres undefined) | u | i | u | u | u | i
O=C(Nc1ccc(-c2nc3ccccc3s2)c(O)c1)C1=COCCO1 | u | i | u | -3% | 0.5µM* | i
Cc1noc(C)c1CSc1nc2[nH]ncc2c(=O)n1-c1ccccc1 | 1.3µM* | u | -12% | u | 43% | u
CCOc1cc2[nH]c(=S)n(CC3CCCO3)c(=O)c2cc1OCC (centres undefined) | u | u | u | 0% | 11µM* | 12µM*
COC(=O)Cc1ccc(NC(=S)NC(C)(C)C)cc1 | -44% | i | -13% | -60% | u | i
CO[C@@H]1CN(C)C(=O)c2ccc(NS(=O)(=O)c3c(C)noc3C)cc2OC[C@@H](C)NC[C@@H]1C | x | i | x | x | x | i
CCC(=O)NC(=S)Nc1cccc(Cl)c1N1CCCC1 | 18% | i | u | 1% | 1.1µM* | i
COc1ccc(C(=O)Nc2cccc(C(=O)OCc3cc(=O)n4nc(C5CC5)sc4n3)c2)cc1 | x | i | x | x | x | u
O=c1cc(O)c2sc(Nc3ccc(F)c(Cl)c3)nc2[nH]1 | 18% | 21µM* | 6% | 1% | 21% | i
COc1c(-c2coc3cc4c(cc3c2=O)CC(O)C(C)(C)O4)ccc2c1C=CC(C)(C)O2 (centres undefined) | x | x | -4% | x | 1.1µM* | x
COc1cc(NC(=S)NCCC(c2ccccc2)c2ccccc2)cc(OC)c1 | -8% | i | 8.9µM* | u | 4.5µM* | i
Cc1ccccc1Nc1cc(C(=O)NCc2ccco2)c2ccccc2n1 | -38% | u | 8% | u | 27% | 8.2µM*
NC(=O)c1ccccc1N/C=C/C(=O)c1ccco1 | -2% | i | -9% | -2%[9.22 µM] | -20% | i
CCCn1c(C(C)Nc2nc(-c3ccc(OC)cc3)cs2)nc2ccccc21 (centres undefined) | u | i | u | 0% | 7.9µM* | i
COc1cccc(OCCn2cc(C(=O)c3ccco3)c3ccccc32)c1 | 18% | i | -10% | -3% | -8% | 21µM*
CSc1ccccc1C(=O)Nc1ccc2c(c1)OCCO2 | 0% | i | 28% | 1% | 2% | i

Bioassay records deposited in PubChem by National Center for Advancing Translational Sciences (NCATS).
